Inconclusive results are not listed. Activity calls are given as the source filed them. Calls come from the whole dose curve; as a rule, active = well fitted curve in the direction sought with a large enough effect; inconclusive = small, poorly fitted or top-dose-only effect, or another doubt; inactive = no such curve, though single readings can be large; an effect the other way counts as inactive or inconclusive.

The values that follow come from PubChem BioAssay (NCATS).

Test [1] can be described thus: Quantitative High-Throughput drug screen in 47 multiple myeloma cell lines against the NCATS MIPE library collection: KMM1_JCRB cell viability assay (AID 1918960). Note: nearly all actives have a fitted effect of over 30% in size. The essentials: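 ATP readout (CellTiter-Glo), 48 h drug incubation, 37 °C/5% CO2, 500 cells per well; normalisation to DMSO (100%) and media-only (0%) controls.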
A short description of test [2]: Quantitative High-Throughput drug screen in 47 multiple myeloma cell lines against the NCATS MIPE library collection: KHM11_PLB cell viability assay (AID 1918962). Note: nearly all actives have a fitted effect of over 35% in size. The essentials:
(§1)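 Myeloma cell lines, 500 cells per well, exposed to MIPE 4.0 library compounds for 48 h at 37C, 5% CO2. Viability from ATP by CellTiter-Glo luminescence; normalised to DMSO (100%) and media-only (0%) wells.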

Test [3] in a line: Quantitative High-Throughput drug screen in 47 multiple myeloma cell lines against the NCATS MIPE library collection: JJN3_DSMZ cell viability assay (AID 1918966; note: nearly all actives have a fitted effect of over 50% in size). The essentials: (§2)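 Steps: seed 500 cells per well; pin-transfer MIPE 4.0 library; incubate 48 h at 37C, 5% CO2, humidified; add CellTiter-Glo, 5 min room temperature; read luminescence.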
Test [4] is described as follows: Quantitative High-Throughput drug screen in 47 multiple myeloma cell lines against the NCATS MIPE library collection: H1112_PLB cell viability assay (AID 1918967; note: nearly all actives have a fitted effect of over 30% in size). The essentials:
as §2

Test [5] in a line: Quantitative High-Throughput drug screen in 47 multiple myeloma cell lines against the NCATS MIPE library collection: KMS12BM_JCRB cell viability assay (AID 1918971). Note: nearly all actives have a fitted effect of over 35% in size. The essentials:
(§3)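 Relative luminescence from CellTiter-Glo served as the viability signal, referenced to DMSO-treated (100%) and cell-free medium (0%) controls. Treatment lasted 48 hours at 37C with 500 cells per well.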

The nature of test [6]: Quantitative High-Throughput drug screen in 47 multiple myeloma cell lines against the NCATS MIPE library collection: KMS12PE_JCRB cell viability assay (AID 1918972). Note: nearly all actives have a fitted effect of over 30% in size. The essentials:
as §1

The nature of test [7]: Quantitative High-Throughput drug screen in 47 multiple myeloma cell lines against the NCATS MIPE library collection: KMS26_JCRB cell viability assay (AID 1918975). Note: nearly all actives have a fitted effect of over 45% in size. The essentials: as §3
Test [8] can be described thus: Quantitative High-Throughput drug screen in 47 multiple myeloma cell lines against the NCATS MIPE library collection: MMM1_PLB cell viability assay (AID 1918976). Note: nearly all actives have a fitted effect of over 35% in size. The essentials: (§4)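 500 cells/well per myeloma line exposed to pinned MIPE 4.0 compounds for 48 h at 37 °C, 5% CO2. Viability read as ATP by CellTiter-Glo luminescence, normalised to DMSO-only (100%) and media-only (0%) wells.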

Test [9] is described as follows: Quantitative High-Throughput drug screen in 47 multiple myeloma cell lines against the NCATS MIPE library collection: MOLP8_DSMZ cell viability assay (AID 1918977). Note: nearly all actives have a fitted effect of over 45% in size. The essentials: as §4
The nature of test [10]: Quantitative High-Throughput drug screen in 47 multiple myeloma cell lines against the NCATS MIPE library collection: NCIH929_DSMZ cell viability assay (AID 1918978). Note: nearly all actives have a fitted effect of over 35% in size. The essentials: as §4
Test [11] can be described thus: Quantitative High-Throughput drug screen in 47 multiple myeloma cell lines against the NCATS MIPE library collection: MM1S_ATCC cell viability assay (AID 1918980). Note: nearly all actives have a fitted effect of over 45% in size. The essentials:
as §4

The nature of test [12]: Quantitative High-Throughput drug screen in 47 multiple myeloma cell lines against the NCATS MIPE library collection: JIM3_ECACC cell viability assay (AID 1918963; note: nearly all actives have a fitted effect of over 35% in size). The essentials:
as §1

Test [13] in a line: Quantitative High-Throughput drug screen in 47 multiple myeloma cell lines against the NCATS MIPE library collection: INA6_PLB cell viability assay (AID 1918965; note: nearly all actives have a fitted effect of over 55% in size). The essentials:
as §1

A short description of test [14]: Quantitative High-Throughput drug screen in 47 multiple myeloma cell lines against the NCATS MIPE library collection: Karpas25_ECACC cell viability assay (AID 1918968; note: nearly all actives have a fitted effect of over 35% in size). The essentials: as §2
A short description of test [15]: Quantitative High-Throughput drug screen in 47 multiple myeloma cell lines against the NCATS MIPE library collection: OCIMY1_PLB cell viability assay (AID 1918979). Note: nearly all actives have a fitted effect of over 35% in size. The essentials:
as §4

A short description of test [16]: Quantitative High-Throughput drug screen in 47 multiple myeloma cell lines against the NCATS MIPE library collection: KMS27_JCRB cell viability assay (AID 1918970). Note: nearly all actives have a fitted effect of over 30% in size. The essentials: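 Myeloma cells (500 per well) were exposed to MIPE 4.0 compounds for 48 h at 37 °C, 5% CO2; viability was read as ATP luminescence with CellTiter-Glo, normalized to DMSO-only (100%) and media-only (0%) wells.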

A short description of test [17]: Quantitative High-Throughput drug screen in 47 multiple myeloma cell lines against the NCATS MIPE library collection: KMS20_JCRB cell viability assay (AID 1918973). Note: nearly all actives have a fitted effect of over 45% in size. The essentials: as §2
Test [18] in a line: Quantitative High-Throughput drug screen in 47 multiple myeloma cell lines against the NCATS MIPE library collection: JIM1_ECACC cell viability assay (AID 1918964). The essentials: as §2
A short description of test [19]: Quantitative High-Throughput drug screen in 47 multiple myeloma cell lines against the NCATS MIPE library collection: KMS21BM_JCRB cell viability assay (AID 1918974). The settings on record: ATP luminescence, 48 h; viability: at 45.8 µM (top of the series) unless noted. The essentials:
as §2
Potency is the fitted concentration of half-maximal effect.

Regarding `CN(C)CCCN=c1c2ccccc2n(C)c2[nH]c(=O)n(C)c(=O)c12`, the Potency in test [1] was 4690 nM (active); in test [2] it was 5260 nM (active); in test [3] it was 16600 nM (active); in test [4], 16600 nM (active); in test [5], 4180 nM (active); in test [6], 5900 nM (active). The Potency in test [7] was 26400 nM (active); in test [8] it was 16600 nM (active); in test [9] it was 6620 nM (active); in test [10], 11800 nM (active); in [11], 3720 nM (active).

Regarding `Cc1[nH]c2ccccc2c1CCNCc1ccc(C=CC(=O)NO)cc1`, the Potency in [1] was 52.6 nM (active); in test [2] it was 148 nM (active); in [12], 235 nM (active); in test [13], 13.2 nM (active); in [3] it was 93.5 nM (active); in [4] it was 105 nM (active). For the same molecule, the Potency is 20.9 nM (active) in test [14]; 59 nM (active) in [5]; 52.6 nM (active) in test [6]; 66.2 nM (active) in test [7]; 52.6 nM (active) in test [9]; 166 nM (active) in [15].

Turning to `C=CC(=O)Nc1cccc(Oc2nc(Nc3ccc(N4CCN(C)CC4)cc3)ncc2Cl)c1`, the Potency was 9350 nM (active) in test [1]; 16600 nM (active) in test [2]; 5900 nM (active) in test [12]; 2960 nM (active) in test [13]; 18700 nM (active) in [3]; 5900 nM (active) in test [4]. The Potency in test [14] was 3720 nM (active); in [16] it was 4690 nM (active); in [6], 1870 nM (active); in [17], 1870 nM (active); in test [7], 26400 nM (active); in [8], 23500 nM (active). For the same molecule, the Potency was 3720 nM (active) in [10], 16600 nM (active) in test [15] and 18700 nM (active) in [11].

For the molecule `CC1(C)CC(=O)c2c(C(F)(F)F)nn(-c3ccc(C(N)=O)c(NC4CCC(OC(=O)CN)CC4)c3)c2C1` (configuration not stated), the Potency was 132 nM (active) in [1]; 148 nM (active) in [12]; 132 nM (active) in test [18]; 118 nM (active) in test [13]; 132 nM (active) in test [3]; 187 nM (active) in test [14]. For the same molecule, the Potency in test [16] is 74.3 nM (active); in [5] it was 187 nM (active); in test [6], 132 nM (active); in test [17], 148 nM (active); in [7], 187 nM (active); in test [9], 148 nM (active). For the same molecule, the Potency in test [10] was 148 nM (active); in test [15], 469 nM (active); in [11], 209 nM (active).

On to `Cc1nc(N)ncc1-c1nc(N2CCOCC2)c2sc(C(C)(C)O)cc2n1`, for which the Potency was 332 nM (active) in [1]; 662 nM (active) in [2]; 41.8 nM (active) in test [18]; 5260 nM (active) in test [3]; 6620 nM (active) in [4]; 418 nM (active) in test [14]. Further, the Potency in test [16] was 235 nM (active); in [5], 8330 nM (active); in test [17], 1320 nM (active); in [19] it was 1050 nM (active); in test [7], 526 nM (active); in test [8], 148 nM (active). Further, in test [15], the Potency is 105 nM (active).

In the case of `O=C(O)[C@H](Cc1c[nH]c2ccccc12)N1C(=O)c2ccccc2C1=O`, the Potency entry in [1], in test [12], in test [18], in test [14], in test [6] and in [17] was “inactive” throughout. Also, the Potency entry in [19], in test [7] and in test [15] was “inactive” each time. Further, the Potency in [10] is 54000 nM (active); in test [11] it was 42900 nM (active).

For `CC(O)C1C(=O)N2C(C(=O)O)=C(SC3CNC(C(=O)N(C)C)C3)C(C)C12` (configuration not stated), the Potency result in test [1], in [2], in test [12], in test [13], in [4] and in test [16] was “inactive” throughout. In addition, the Potency result in test [5] and in [10] was “inactive” each time.

Turning to `CC[C@H]1CN2CCc3cc(OC)c(OC)cc3[C@H]2C[C@@H]1C[C@@H]1NCCc2cc(OC)c(OC)cc21`, the Potency in test [1] was 187 nM (active); in [2], 166 nM (active); in test [12] it was 264 nM (active); in test [13], 52.6 nM (active); in test [3], 209 nM (active); in test [14] it was 118 nM (active). For the same molecule, the Potency in test [16] was 148 nM (active); in [5], 209 nM (active); in [6], 132 nM (active); in [17] it was 590 nM (active); in [19], 264 nM (active); in [7], 187 nM (active). The Potency in test [9] is 105 nM (active); in [10], 469 nM (active); in test [15], 833 nM (active); in test [11], 83.3 nM (active).

For `Cc1ccc(S(=O)(=O)Nc2cc(Cl)ccc2C(=O)Nc2nc(-c3ccccc3)cs2)cc1`, the Potency in test [1] was 4180 nM (active); in test [12], 5260 nM (active); in test [13] it was 8330 nM (active); in test [3], 18700 nM (active); in [14], 5260 nM (active); in test [5], 16600 nM (active). The Potency is 2640 nM (active) in [6], 7430 nM (active) in [8], 20900 nM (active) in test [9] and 14800 nM (active) in test [11].

`COC(=O)C1=C(C)NC(C)=C(C(=O)OCCN2CCN(C(c3ccccc3)c3ccccc3)CC2)C1c1cccc([N+](=O)[O-])c1` (configuration not stated): the Potency result in test [1], in [2], in [12], in test [4], in test [14] and in test [16] was “inactive” throughout. Besides, the Potency entry in [6], in test [17], in test [7], in test [8] and in test [15] was “inactive” each time.

With `CCC1=C[C@@H]2CN(C1)Cc1c([nH]c3ccccc13)[C@@](C(=O)OC)(c1cc3c(cc1OC)N(C)[C@@H]1[C@@](O)(C(=O)OC)[C@H](OC(C)=O)[C@]4(CC)C=CCN5CC[C@]31[C@@H]54)C2`, the Potency is 8.3 nM (active) in [1]; 14.8 nM (active) in test [12]; 1.9 nM (active) in test [18]; 7430 nM (active) in test [3]; 148 nM (active) in test [4]; 18.7 nM (active) in test [14]. Also, the Potency is 4.7 nM (active) in [16]; 26.4 nM (active) in [5]; 9.3 nM (active) in test [6]; 23.5 nM (active) in test [17]; 33.2 nM (active) in [19]; 2960 nM (active) in [7]. Further, the Potency is 1870 nM (active) in test [8], 2090 nM (active) in test [10] and 2090 nM (active) in [15].
